Data as given in PubChem BioAssay.
Calls of active or inactive are those of the source. Rule as the data show it, unless noted: active = inhibition above about 80%; inactive = the rest.

Tests used:
[1] = viability loss with induced miR-34 in A549 – imaging, A549 dox-inducible miR-34, nuclei and caspase counts, primary screen (AID 1347080;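 active = compounds whose cell count with miR-34 switched on is under 0.7 times the count with it off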); conditions: A549 miR-34 inducible, Hoechst nuclei count, 48 h
[2] = MELAS cybrid and Rieske KO viability enhancers – cell-based, MELAS cybrids, Rieske KO mouse fibroblasts, CellTiter-Glo, primary screen (AID 1508586;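 active = mean z-score across replicates of 1.96 or higher in either the MELAS or the Rieske mutant cell line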;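 also: z relative to plate mean and SD of compound and empty wells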); conditions: low glucose
[3] = growth inhibition, single agent or in combination, cell-based, chromothripsis tumors, cisplatin or BGB combos (AID 1671449); conditions: LFS_MB_P medulloblastoma cells;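 also: cells exposed for 96 hours; 0% = vehicle DMSO and 100% = killing by high DMSO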
[4] = growth inhibition, single agent and combos, cell-based, chromothripsis tumors, cisplatin or BGB combos (AID 1671450); conditions: HDN33 neuroblastoma cells, stronger effect = higher value;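 also: cells exposed to compound for four days; 0% = vehicle DMSO and 100% = cell killing by high DMSO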
[5] = growth inhibition, single agents and combos, ICB984, cell-based, cisplatin or BGB combos, synergistic combos for chromothripsis tumors (AID 1671451; call rule not given here;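 also: cells exposed for 96 hours before readout; 0% = vehicle DMSO and 100% = killing by high DMSO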); conditions: ICB984 medulloblastoma cells, drug combinations, stronger effect = higher value
[6] = growth inhibition, single agents and combos, LFS_MB_1R, cell-based, cisplatin or BGB combos, synergistic combos for chromothripsis tumors (AID 1671452); conditions: LFS_MB_1R medulloblastoma cells, stronger effect = higher value;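 also: cells exposed for 96 hours before readout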
[7] = growth inhibition, single agents and combos, HTB85, cell-based, BGB or cisplatin IC20 combos, synergistic combos for chromothripsis tumors (AID 1671453); conditions: HTB85 osteosarcoma cells, drug combinations, stronger effect = higher value;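 also: cells exposed for 96 hours before readout; 0% = vehicle DMSO and 100% = high DMSO killing control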
[8] = growth inhibition, single agents and combos, CRL2098, cell-based, BGB or cisplatin IC20 combos, synergistic combos for chromothripsis tumors (AID 1671454); conditions: CRL2098 osteosarcoma cells, drug combinations, stronger effect = higher value;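 also: cells exposed for 96 h before readout; 0% = vehicle DMSO and 100% = killing by high DMSO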
[9] = growth inhibition, single agents and combos, HD-MB03, cell-based, BGB or cisplatin IC20 combos, synergistic combos for chromothripsis tumors (AID 1671455; in the data active = inhibition above about 83%;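 also: 0% = vehicle DMSO and 100% = high DMSO as cytotoxic control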); conditions: HD-MB03 medulloblastoma cells, stronger effect = higher value
[10] = growth inhibition, single agents and combos, UWB1.289, cell-based, BGB or cisplatin combos, synergistic combos for chromothripsis tumors (AID 1671456); conditions: UWB1.289 ovarian carcinoma cells, stronger effect = higher value;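 also: cells exposed to compound for four days; 0% = vehicle DMSO and 100% = killing by high DMSO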
[11] = growth inhibition, single agents and combos, LFS_MB_2R, cell-based, cisplatin combos, synergistic combos for chromothripsis tumors (AID 1671457); conditions: LFS_MB_2R medulloblastoma cells, stronger effect = higher value;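 also: cells exposed to compound for four days before readout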
[12] = growth inhibition, MDA-MB-436, cell-based, BGB or cisplatin combos, synergistic combos for chromothripsis tumors (AID 1671458; call rule not given here;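 also: cells exposed for 96 hours; 0% = vehicle DMSO and 100% = killing by high DMSO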); conditions: MDA-MB-436 breast carcinoma growth inhibition, drug combinations, stronger effect = higher value
[13] = UWB1.289_BRCA1 ovarian cancer growth, cell-based, BGB or cisplatin combinations (AID 1671459); conditions: UWB1.289 BRCA1 ovarian carcinoma, drug combinations, stronger effect = higher value
[14] = drug combination toxicity in non-malignant astrocytes – cell-based, BGB or cisplatin IC20 combos, cytotoxicity control for chromothriptic childhood tumor combination screen (AID 1671460); conditions: Human astrocytes, viability inhibition, drug combinations, at 0.5 µM, stronger effect = higher value;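 also: cells exposed to compounds for 96 hours before viability readout; 0% = vehicle and 100% = killing control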
[15] = BT084 cell growth, single and combined drugs, ICGC_MB145, cisplatin and BGB IC40 combos (AID 1671461); conditions: BT084 medulloblastoma cells, drug combinations, stronger effect = higher value;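 also: cells exposed to drugs for 96 hours; 0% = vehicle DMSO and 100% = high DMSO full killing control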
[16] = RCMB18 cell growth, single agent and combined, cisplatin and BGB IC40 combos (AID 1671462); conditions: RCMB18 medulloblastoma cells, stronger effect = higher value;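 also: cells exposed to compound for four days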
[17] = CRL1545 cell growth, single agent and combined, cisplatin and BGB IC20 combos (AID 1671464); conditions: CRL1545 osteosarcoma cells, stronger effect = higher value;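 also: cells exposed to compound for 96 hours before readout; 0% = vehicle DMSO and 100% = high DMSO killing control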
[18] = measured here: combination with BGB IC40, at 0.05 µM
[19] = measured here: with BGB IC20 combination, at 0.5 µM
[20] = measured here: with cisplatin IC20 combination, at 0.5 µM
[21] = measured here: combination with cisplatin, at 0.5 µM
[22] = measured here: combination with cisplatin, at 5 µM

CC(C)(C#N)c1ccc(N2C(=O)OCc3cnc4ccc(-c5cnc6ccccc6c5)cc4c32)cc1
fold change ([1]; stronger effect = lower value, cell number ratio, induced over uninduced): 0.956 (inactive)
fold change ([1]; measured here: relative caspase fold change +Dox/-Dox): 0.673
cell count ([1]; measured here: total cells with miR-34 induction, stronger effect = lower value): 2510
cell count ([1]; measured here: total cells without miR-34 induction): 2620
z-score ([2]; MELAS cybrid survival, CellTiter-Glo 48 h, stronger effect = higher value): 3.99 (active)
z-score ([2]; Rieske KO mouse fibroblast survival, CellTiter-Glo 72 h): 2.98
inhibition ([3]; at 0.5 µM, stronger effect = higher value): -21.4% (inactive)
inhibition ([3]; measured here: combination with BGB IC20, at 0.005 µM): -11.2%
inhibition ([3]; measured here: combination with BGB IC40, at 0.005 µM): -17%
inhibition [3, 18]: -37.9%
inhibition ([3]; measured here: combination with cisplatin, at 0.5 µM, stronger effect = higher value): -37.5%
inhibition ([3]; measured here: combination with cisplatin, at 5 µM, stronger effect = higher value): -27.3%
inhibition ([4]; BGB combo, at 5 µM): 20.7%
inhibition ([4]; at 0.5 µM): 3.13% (inactive)
inhibition ([4]; cisplatin combo, at 5 µM): 12.1%
inhibition [4, 19]: 34.2%
inhibition [4, 20]: -10.9%
inhibition ([4]; single agent, at 5 µM): 52.2%
inhibition ([5]; BGB IC20 combo, at 0.005 µM): -18.4%
inhibition ([5]; BGB IC40 combo, at 0.005 µM): -8.9%
inhibition ([5]; BGB IC40 combo, at 0.05 µM): 30.5%
inhibition ([5]; at 0.5 µM): -29.7% (inactive)
inhibition ([5]; cisplatin combo, at 0.05 µM): 28.5%
inhibition ([5]; cisplatin combo, at 0.5 µM): -15.5%
inhibition ([5]; cisplatin combo, at 5 µM): -36.2%
inhibition ([5]; measured here: 5 uM single agent, at 5 µM): -21.9%
inhibition ([6]; at 0.5 µM): -13.4% (inactive)
inhibition [6, 18]: -7.9%
inhibition [6, 21]: -39.8%
inhibition [6, 22]: 24%
inhibition ([7]; at 0.5 µM): 3.37% (inactive)
inhibition ([7]; measured here: with BGB IC20, at 0.5 µM): 2.55%
inhibition ([7]; measured here: with BGB IC20, at 5 µM): 14.5%
inhibition ([7]; measured here: with cisplatin IC20, at 0.5 µM): -23.6%
inhibition ([7]; measured here: with cisplatin IC20, at 5 µM): 28.2%
inhibition ([7]; single agent, at 5 µM): -10.2%
inhibition ([8]; at 0.5 µM): -42.5% (inactive)
inhibition ([8]; measured here: combination with BGB at IC20, at 0.5 µM): -42.2%
inhibition ([8]; measured here: combination with cisplatin at IC20, at 0.5 µM): -56.5%
inhibition ([9]; at 0.5 µM): -11.6% (inactive)
inhibition ([9]; measured here: combo with BGB at IC20, at 0.5 µM): -14.5%
inhibition ([9]; measured here: combo with cisplatin at IC20, at 0.5 µM): -8.16%
inhibition ([10]; at 0.5 µM): 5.6% (inactive)
inhibition ([10]; measured here: inhibition with BGB combination, at 0.05 µM): -17%
inhibition ([10]; measured here: inhibition with cisplatin combination, at 0.05 µM): -6.61%
inhibition ([11]; at 0.5 µM): -11.6% (inactive)
inhibition [11, 21]: -16.8%
inhibition [11, 22]: -39.1%
inhibition ([12]; at 0.5 µM): -25% (inactive)
inhibition ([12]; measured here: BGB combination, at 0.5 µM): -28.5%
inhibition ([12]; measured here: BGB combination, at 5 µM): -0.266%
inhibition ([12]; measured here: cisplatin combination, at 0.5 µM): -29.7%
inhibition ([12]; measured here: cisplatin combination, at 5 µM): -3.36%
inhibition ([13]; BGB combination, concentration series, at 5 µM): 53.9%
inhibition ([13]; at 0.5 µM): 6.07% (inactive)
inhibition ([13]; cisplatin combination, concentration series, at 5 µM): 99.8%
inhibition [14]: -4.16% (inactive)
inhibition ([14]; measured here: combo with BGB IC20): -12.4%
inhibition ([14]; measured here: combo with cisplatin IC20): -5.44%
inhibition ([15]; at 0.5 µM): -28.9% (inactive)
inhibition ([15]; cisplatin combination, at 0.5 µM): -2.27%
inhibition ([15]; cisplatin combination, at 5 µM): 60.4%
inhibition ([15]; measured here: BGB IC40 combination 0.05 uM, at 0.05 µM): -35.6%
inhibition ([15]; single agent, at 5 µM): 4.04%
inhibition ([16]; at 0.5 µM): -2.14% (inactive)
inhibition ([16]; cisplatin combo, at 5 µM): 20.5%
inhibition ([16]; measured here: BGB IC40 combination, at 0.05 µM): -35.7%
inhibition [16, 21]: 7.95%
inhibition ([16]; single agent, at 5 µM): 19.4%
inhibition ([17]; at 0.5 µM): 0.16% (inactive)
inhibition [17, 19]: -15%
inhibition [17, 20]: 5.66%
inhibition ([17]; single agent, at 0.05 µM): -4.01%
inhibition ([17]; single agent, at 5 µM): 26.5%
